Compound activity (PubChem)
Hits are enriched below; roughly 5.7% of the tested compounds scored in any of these assays.
IL1B secr inh: qHTS for Inhibitors of Inflammasome Signaling: IL-1-beta AlphaLISA Primary Screen | THP-1 LPS/ATP IL-1B secretion, AlphaLISA, 16 h; hits give low values | activity change, % at 57.5 µM | 4.7% of 360,000 active; in the data active = activity change below about -50%; inconclusive = mostly about -30% to -49%; note: % is set by controls: 0 for no effect and ±100 for the full control effect
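Secreted IL-1B measured by AlphaLISA bead assay after 16 h compound exposure of THP-1 cells; compounds (final up to 57.5 uM) added 1 h before LPS (250 ng/mL) and ATP (1.25 mM) stimulation; lower signal means less secretion.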
ATXN2 expr inh: Primary qHTS for Inhibitors of ATXN expression. HEK-293 ATXN2-luciferase reporter, luminescence, 24 h. Potency, µM (highest dose often 57 µM), for the others: top-dose activity change, negative = inhibition, actives largely listed as inhibitors. 0.72% of 360,000 active; note: potency is the fitted concentration of half-maximal effect; % is set by controls: 0 for no effect and ±100 for the full control effect; nearly all actives have a fitted effect of over 55% in size
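qHTS (up to 57 uM final) was run with 24 h compound exposure of reporter cells at 37 °C. Each well was multiplexed: SteadyGlo luminescence measured ATXN2-luciferase expression after a fluorogenic Gly-Phe-AFC viability readout (25 uM final).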
HepG2 tox-1: qHTS for Inhibitors of TGF-b: Cytotox Counterscreen; HepG2 CAGA-GFP viability, ATP luminescence, 18 h; AID 588856, 2011; 0.76% of 410,000 active; Potency, µM (series often up to 46.1 µM), for the others: at the top dose activity change, negative = cytotoxicity, actives largely listed as cytotoxic; note: potency is the fitted concentration of half-maximal effect
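HepG2 CAGA-GFP cells (1000/well, DMEM with 1% FBS) received compound, then TGF-beta at 500 pg/mL final, and were incubated 18 hours at 37 degrees C. Viability was read by CellTiter-Glo luminescence. Media-only wells were set as complete cell-killing and DMSO as no toxicity.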
S2 tox: Viability Counterscreen for Primary qHTS for Inhibitors of ATXN expression; AID 651635, 2014; 0.49% of 400,000 active; Potency, µM (series often up to 56.7 µM), most hits filed as cytotoxic; S2 cells (HEK-293 line with an ATXN2-luciferase reporter) viability, CellTiter-Fluor protease fluorescence, 24 h; note: potency is the fitted concentration of half-maximal effect; nearly all actives have a fitted effect of over 40% in size
TGFb inhibitor: qHTS for Inhibitors of TGF-b. HepG2 CAGA-GFP TGF-b/SMAD3 reporter, GFP fluorescence, 18 h; TGF-beta stimulated, 500 pg/mL final. Potency, µM (top dose mostly 46.1 µM), for the others: at the top dose activity, negative = inhibition, hits mostly inhibitors. 1.2% of 410,000 active. AID 588855, 2011; note: potency is the fitted concentration of half-maximal effect; % is set by controls: 0 for no effect and ±100 for the full control effect; nearly all actives have a fitted effect of over 65% in size
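HEPG2 CAGA-GFP reporter cells (1000/well, DMEM with 1% FBS) received compounds, then recombinant TGF-beta at 500 pg/mL final for 18 hours at 37 degrees C. Per-cell GFP summed per well was normalised to unstimulated and stimulated DMSO controls before curve fitting.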
TGFb CAGA inh: qHTS for Inhibitors of TGF-b: Confirmation of Cherry Picks. shares compounds with TGFb inhibitor. HepG2 CAGA-GFP TGF-b reporter, GFP fluorescence, 18 h; cells stimulated with TGF-beta, 500 pg/mL. Potency, µM (doses to about 46.1 µM), for the others: top-dose activity, negative = inhibition, hits mostly inhibitors. 63% of 1,600 active. AID 720534, 2013; note: potency is the fitted concentration of half-maximal effect; % is set by controls: 0 for no effect and ±100 for the full control effect; nearly all actives have a fitted effect of over 65% in size
HepG2 tox-2: qHTS for Inhibitors of TGF-b: Cytotox Counterscreen for Cherry Picks. AID 720535, 2013. 27% of 1,600 active. HepG2 CAGA-GFP viability, ATP luminescence, 18 h; cells stimulated with TGF-beta, 500 pg/mL. shares compounds with TGFb inhibitor. Potency, µM (doses to about 46.1 µM), for inactives: top-dose activity, negative = cytotoxicity, usual class: inhibitors; note: potency is the fitted concentration of half-maximal effect; % is set by controls: 0 for no effect and ±100 for the full control effect; nearly all actives have a fitted effect of over 70% in size
CCL64 TGFb inh: qHTS for Inhibitors of TGF-b: CCL64 Cells Orthogonal Assay for Cherry Picks; shares compounds with TGFb inhibitor; CCL64 CAGA-GFP reporter, TGF-b stimulated, GFP fluorescence, 18 h; Potency, µM (titrated, usually from 46.1 µM), for the others: at the highest dose activity, negative = inhibition, most hits filed as inhibitors; 41% of 1,600 active; note: potency is the fitted concentration of half-maximal effect; nearly all actives have a fitted effect of over 65% in size
COP TGFb inh: qHTS for Inhibitors of TGF-b: Hit Validation in HepG2 Cells using COP promoter; shares compounds with TGFb inhibitor; HepG2 COP-GFP TGF-b reporter, GFP fluorescence, 18 h; cells stimulated by added recombinant TGF-beta; Potency, µM (highest dose often 46.1 µM), for inactives: at the highest dose activity, negative = inhibition, most hits filed as inhibitors; 3% of 1,600 active; AID 720537, 2013; note: potency is the fitted concentration of half-maximal effect; nearly all actives have a fitted effect of over 70% in size
* hit, by the source's call; i = inactive; ? = inconclusive; · = no result given. Unless noted, calls come from the whole dose curve; as a rule, active = well fitted curve in the direction sought with a large enough effect; inconclusive = small, poorly fitted or top-dose-only effect, or another doubt; inactive = no such curve, though single readings can be large; an effect the other way counts as inactive or inconclusive.

SMILES	IL1B secr inh	ATXN2 expr inh	HepG2 tox-1	S2 tox	TGFb inhibitor	TGFb CAGA inh	HepG2 tox-2	CCL64 TGFb inh	COP TGFb inh
COc1ccccc1N1CCN(C(=O)c2ccc(-c3ccc(Cl)cc3)o2)CC1	41	·	-46%	?	8.9µM*	13µM*	12µM*	?	53%
O=C(Nc1cc(F)cc(F)c1)c1ccc(NCCc2ccccc2)c([N+](=O)[O-])c1	1	-17%	-26%	?	10%	·	·	·	·
CC(C)Oc1ccc(CNC(=O)C(C)n2ccc3cc(S(=O)(=O)N4CCCCCC4)ccc32)cc1 (centres undefined)	·	-1%	10%	i	1%	·	·	·	·
Cc1cc(N/N=C/c2ccc(N(C)C)cc2)c2ccccc2n1	-15	·	-9%	i	-17%	·	·	·	·
Cc1cc2nc(-c3ccc(F)cc3)c(CC(C)(C)C)n2c(C)c1Br	42	-22%	-33%	?	10µM*	?	?	?	-3%
Cc1ccc(F)cc1NC(=O)Cn1c(=O)nc(-c2ccccc2F)c2cc(Cl)ccc21	·	·	-7%	·	-19%	·	·	·	·
CC(O)[C@H]1CN=C(N)N1CCCCC1CCCCC1 (some centres undefined)	?	-5%	-9%	i	12%	·	·	·	·
CC(C)(C)OC(=O)NS(=O)(=O)NCc1ccco1	·	·	7%	·	-26%	·	·	·	·
COc1ccccc1-n1cnc2cc(C(=O)NC3CCCC3)ccc21	0	8%	14%	i	-10%	·	·	·	·
C=CCn1c(CSCc2ccc(Cl)cc2)nnc1SCC(=O)NCc1ccccc1	21	12%	-39%	?	8.9µM*	?	-9%	-34%	5%
COc1ccc(N(C(=O)c2cc3ccccc3oc2=O)C2C=CS(=O)(=O)C2)cc1 (centres undefined)	?	-16%	-11%	i	-2%	·	·	·	·
Cc1cc(C(=O)N2CCN(C/C=C/c3ccccc3)CC2)cs1	1	5%	-8%	i	16µM*	?	-17%	9%	-22%
NNC(=O)c1[nH]c2ccc([N+](=O)[O-])cc2c1-c1ccccc1	26	·	-24%	i	3.5µM*	?	-19%	?	-14%
Cc1cc(Nc2nc3ccccc3[nH]c2=O)n(-c2ccccc2)n1	22	-1%	-5%	i	10µM*	8.2µM*	-25%	12µM*	43%
CC(C)CCOc1ccc(Cn2c(=O)oc3ccccc32)cc1	·	-3%	-2%	i	1%	·	·	·	·
COc1cc(=O)n2c(c1C(=O)NCc1ccco1)CCN(Cc1c(F)cccc1F)CC2	·	·	·	i	·	·	·	·	·
Cc1cc(C)nc(/N=C(\N)Nc2ccc(SC(F)F)cc2)n1	0	·	-38%	i	8.9µM*	-25%	?	?	28%
CCN(c1ccccc1)c1nc(N)nc(C#N)n1	·	·	19%	·	-1%	·	·	·	·
COc1cc(/C=N/n2c(SC)nnc(C(C)(C)C)c2=O)ccc1O	6	12%	-13%	i	3.2µM*	?	11%	-5%	2%
Cc1cc(C)cc(C(=O)NC(=S)Nc2ccc(Cc3ccncc3)cc2)c1	?	-37%	-25%	i	7.1µM*	13µM*	?	-24%	15%
CC(C)C[C@H]1CNC(=S)N1C[C@H]1CCCN1C[C@H](Cc1ccc(O)cc1)N1C[C@H](Cc2ccc(O)cc2)N(CCc2ccccc2)C1=S	?	?	-40%	·	10µM*	?	15µM*	4.6µM*	78%
Cc1cccc(NC(=O)CN2C(=O)C3(SCC(=O)N3c3ccccc3)c3ccccc32)c1 (centres undefined)	·	-9%	-15%	i	?	·	·	·	·
CC(C)C[C@@H](CN1CCCC1CN1C(=S)NC[C@@H]1Cc1ccc(O)cc1)N1C[C@H](Cc2ccccc2)N(CC2CCCCCC2)C1=S (some centres undefined)	1	-28%	-7%	?	16µM*	10µM*	?	2.1µM*	31%
OCC1OC(n2ccc3c2ncn2ncnc32)C(O)C1O (centres undefined)	66	·	-64%	i	5µM*	1.8µM*	0.52µM*	5%	24%
O=C(CSc1cn(CCNC(=O)c2c(F)cccc2F)c2ccccc12)Nc1ccc(F)cc1	·	-10%	-40%	i	?	·	·	·	·
Cc1cnc(-n2ncc(C(=O)N(C)C3CCOC3)c2C)nc1-c1ccc(F)cc1 (centres undefined)	·	·	·	i	·	·	·	·	·
Cc1cc(C)c2c(N)c3ccccc3nc2n1	-89*	?	10%	·	11µM*	21µM*	18µM*	13µM*	5%
N=c1c2c(-c3ccccc3)c(-c3ccccc3)n(Cc3ccco3)c2ncn1CCCn1ccnc1	-23	-26%	-80%	?	?	·	·	·	·
O=C(Nc1ccc(Cl)cc1)N(Cc1nc2ccccc2c(=O)[nH]1)Cc1cccs1	?	-20%	8%	?	10µM*	21µM*	?	?	38%
